Experimental data as given in the supplement of paper PMC3334620.
The full ranking holds about 33,000 sequences; the median of “E-score (-0.5 to 0.5)” is about -8e-05, and the highest 2% start at about 0.23. Only a selection was taken, and the highest values are over-represented in it overall.

biological target: T1, Nrg2 (UniProt P38082); assay: PBM E-score (8-mer binding enrichment) (E-score (-0.5 to 0.5)); higher = stronger / more preferred TF binding; conditions: protein concentration: 100 nM; construct: GST-full length
T1 sequence: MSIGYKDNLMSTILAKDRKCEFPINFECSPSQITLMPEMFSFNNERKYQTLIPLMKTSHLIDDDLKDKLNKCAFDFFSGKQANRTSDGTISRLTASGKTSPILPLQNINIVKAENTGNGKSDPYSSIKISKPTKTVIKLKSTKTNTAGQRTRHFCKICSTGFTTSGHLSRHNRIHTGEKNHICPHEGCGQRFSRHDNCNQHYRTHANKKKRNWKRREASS
Description: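 Universal 'all 10-mer' protein binding microarrays (Agilent AMADID 015681) probed with GST-tagged S. cerevisiae TFs (full-length or DBD) made by in vitro transcription/translation (PURExpress), about 100-200 nM. Bound TF was detected with fluorescent anti-GST. Each ungapped 8-mer (which stands for itself and its reverse complement) is scored by the PBM enrichment score (E-score), a modified Wilcoxon-Mann-Whitney statistic from -0.5 to +0.5, computed with the Universal PBM Analysis Suite. Scale: above 0.35 generally sequence-specific binding.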

Sequence	PBM E-score
TGTGAGAA	0.183
ATCTGCGA	0.0624
CGAGATAG	0.0116
TAAATGAA	0.0819
CGAATCAA	0.22
ACGGTTAG	-0.312
ACCTCGAG	0.281
ATCATCAG	0.0405
GAAAATGA	-0.0055
ATGCTCGG	0.117
AATTCAGA	0.0972
CGGGTCGC	-0.0689
AATTTCCG	0.206
ATGTCCTC	0.0325
AGCGCGAG	0.0635
TAGGGATA	0.134
CTACTGAG	-0.00592
CAACGCGC	0.215
CAGCGCGC	0.21
GGACCCGA	0.0929
CAGGGATC	0.238
GAAGAGAA	-0.0264
TCCGTACA	0.146
GTCCCACA	0.0612
ACTAGGGC	-0.0479

Sequence	PBM E-score
AGTTTCAG	-0.0621
CCTCTCTA	-0.294
CAGGCGCA	-0.114
GATTCGAA	0.256
CAGTCACA	-0.0678
GACAGCGA	-0.131
CCCGGAGA	-0.138
ATCAATTC	0.107
AAAATGGG	-0.0403
AACTCGGT	-0.00163
CTACTGAA	0.029
CAGGGAAC	0.0728
ATATTCAA	0.244
CAGTATTA	0.244
CCCCTGGC	0.11
GGACGCCA	-0.149
TTAACTAA	0.249
AAAATTCA	0.199
GCTGAAGA	-0.0685
AACCTGAA	-0.178
CTTGCGCA	0.264
ATTCGAAC	0.155
CAGCGCCG	-0.09
CTGCACCA	-0.0673
GATACAAA	0.18

Sequence	PBM E-score
AAACTAGA	-0.0323
GGACCCTA	0.305
TCAAAGAA	-0.123
AAAAATAT	0.101
CAGCACGA	0.0405
TCAGCTGA	0.279
ACCGCGCT	0.0712
GGGTCTCA	0.0513
CTGATGAA	0.0121
AGTAATAC	-0.0266
AGGGTACA	0.181
CAACAAGG	0.186
CAACCGCA	0.0352
ACGGAACA	0.0339
CCCCGCGG	0.0578
TTGAACAA	-0.0525
AATGGAAG	0.0112
GGAGGCAA	-0.141
GAATGATA	0.247
CTCGTTGC	0.212
ATTTCCCG	0.264
AACCTTGC	-0.0724
AATATCGC	0.104
GATGAACC	-0.0336
ACGAACCA	0.235

Sequence	PBM E-score
CTATTCGC	0.0444
GCATTAAA	0.136
TGACGTCA	0.279
CTGGAATC	-0.164
ATTAACAC	0.246
CCGGGTCC	-0.171
CCACGGGC	-0.139
TCCTATAA	-0.0317
GACTGGGA	-0.0261
CGCGGGCC	0.176
GCCCTTGA	-0.00607
CTGCTCGA	0.073
GAACGCTC	-0.107
AAATTGTC	0.24
AGCGTCGC	-0.0577
CGAAATGA	0.127
AAAGTCTA	-0.0546
GTTTATTA	0.194
TAAATAGA	-0.125
AGAGGAAC	-0.113
AGCGATCA	-0.156
ACCCTTAG	0.123
CGCTTGAA	0.263
GCCCCTGA	0.292
TATCAACA	0.0479

Sequence	PBM E-score
AAATTCGT	0.235
ATATAACC	0.145
ACAAGGAT	-0.0601
AGCGCGCC	0.0741
TCCTGAGA	-0.0364
AGACATTC	-0.0988
TAATCAGA	0.133
ATTGAGAA	0.232
GATTGGCA	-0.0954
CCCCTTGC	-0.0115
GGCCCCAA	-0.0979
CGAGATTA	0.252
ATGCGCGG	0.121
CCAATAAA	0.079
ATTGCAAA	0.127
CGCCCCCA	-0.194
GCCTGACA	-0.173
AAGAGGTA	0.0504
AAGGTTTG	0.0916
GTATAAAC	0.156
CCCCCCGC	-0.359
CATCGCGA	0.127
AGAGGACG	-0.0944
ATAGTGAC	-0.0527
CTAGATGA	-0.0603

Sequence	PBM E-score
AATAGTTC	0.0571
CTTGTTTC	0.0127
CATTAGTA	0.112
ACTCAGGA	-0.067
ACAGGGCC	0.295
AATATAAG	0.258
AACGTTTC	-0.144
AACCCCTG	0.055
CAGGCCAC	-0.141
AACTAAAA	0.0978
CACCGTGA	-0.113
CTAAATGA	0.0289
TCGCAGAA	-0.114
GGGCGCCA	0.191
ACCGCGCC	0.00956
ATCGCGAC	0.0998
ATAATCAG	0.0745
ATCCCCTA	0.0411
ATCCCTGC	0.157
AAAGCAGT	0.201
ACCTCAAC	0.0405
AAGACCGA	-0.018
GAAGCCTC	-0.146
ATACAAAA	0.218
CTTAACAA	0.107

Sequence	PBM E-score
CTTTGGAA	-0.152
GATAATTA	0.0635
AAGAGAAA	0.0319
GGCATAGA	0.0809
AACCTCGA	0.0566
ACTTCGAC	-0.0444
CCGCGCCA	-0.00589
CCCCTGAA	0.356
AAGGCCTC	-0.0691
AGAATCAT	0.0757
AAGGAAAG	-0.137
ATTGCGCA	0.143
CAGACCTG	-0.119
ATAGGGTA	0.17
GCCTGAAC	-0.211
AACGTAGG	-0.148
AGCTTTAC	-0.26
AACCCTTC	0.168
GCGCGATA	0.254
CCATTTAA	-0.00324
GAATTTGC	0.172
AGTATATA	0.327
TACCTGAA	0.0117
GTACGTCA	-0.102
ATGCAAGC	0.0922

Sequence	PBM E-score
ATAATCGC	-0.0299
CTAAAAGA	-0.198
ACGAGGGC	0.0428
ACCAAGGA	-0.0125
AGGGTTTA	0.235
CAGAGCTG	-0.0821
GACAAAAA	0.0692
ACATAGAA	0.157
ATATAAAC	0.255
AGCAAATC	0.147
ATGGCCTC	-0.0922
GAGGGCCC	0.151
GAAAGCCC	0.0882
CCCGACAG	-0.165
AAATAATA	0.203
GGCTAGCC	-0.297
ATTCGGGG	0.243
ATTGTCGC	0.136
AACCGCCG	-0.0452
AAAAGCGT	-0.0481
CTTGCGAC	-0.142
CACATACA	-0.0126
ATATATGG	0.23
GTTTACGA	-0.00773
TCTTTGAA	-0.105

Sequence	PBM E-score
AACACTAG	0.152
ACAGGGTA	0.349
ATACCAAT	0.0716
CGCCCCAA	0.261
CAAAGCAA	0.265
ATATCGAT	0.213
AAATGCTA	0.0225
AGGTAGAT	-0.104
CCGCGGGA	0.284
CACCCTGC	0.191
CAGGGGCC	0.191
GCCGCAAC	0.192
TCCCTGCA	0.25
GAGACGGC	-0.0458
CACGCAGC	-0.0258
AGGTTTCC	-0.0376
GCCGAAAC	-0.0148
TAATACAA	0.235
ACCGACAC	-0.0406
CCGGGCAC	-0.16
GTATGCGA	0.136
AGTGGTTC	-0.0506
AACCCTGA	0.385
CAGGGACG	0.306
AAGCGCAA	0.147

Sequence	PBM E-score
ACCAACAT	0.0787
ACAACGGG	0.243
GTACGCAA	-0.131
AAGATATC	0.149
AAATTGCA	0.232
AACGGCAA	0.156
ACACTTCA	0.103
CGAGCGAC	-0.0894
TGCGCGCA	0.211
CCCATGAC	-0.0865
AGCAGACC	0.135
GATGAAAA	0.0467
CACATAAG	0.0356
ATACGCAA	0.232
GCGAACAA	0.322
GTTAACTA	0.273
TACAAATA	0.0774
GCCCCCTA	-0.212
CGGGTCGA	-0.181
GGCTTCCA	-0.186
ATCAGATG	-0.0502
CAGTGAAG	-0.0253
GTAAGCCA	-0.113
AGTATTAG	0.273
GAATTCGC	0.141

Sequence	PBM E-score
AATTCAGG	0.336
TAAATGCA	0.275
GCAGCTGA	0.0488
GAGTAGGC	-0.0622
CCTATCAC	-0.00258
GCGCGCGC	0.415
CGCTTACG	-0.284
CACGTAGG	-0.156
TATATACA	0.207
GCGCACAA	0.195
ACACTCTC	0.104
AATTGAGT	0.245
ATTCGCGC	0.159
CCCAATAG	0.00098
AGCATCGC	-0.0887
GGAGACCC	0.076
AAATATAC	0.0852
CTAAGAGA	-0.0214
AAACAATG	0.0814
GCAAGTGA	-0.0727
AGCAAGGC	-0.0107
ATGAAGTC	-0.0277
ACCCTTAT	0.28
ACCATGGG	-0.0447
CTCGGAAA	-0.0457

Sequence	PBM E-score
TACCCTGA	0.265
GGGGTCCA	0.27
AGGGTCGA	0.262
CAATTTAC	0.12
ATTAATTG	0.142
CATCATTA	0.231
AGCGGTTG	-0.028
AGGGTGCA	0.256
ATAAGAAT	0.135
CGTTAAAC	0.0981
GTGGGCTA	-0.14
ATCCTGAG	0.0135
ACCCCATG	0.217
TAATAAGA	0.0444
ACCCCCAG	-0.291
AACCGCGT	0.0966
AAAATGGA	0.308
CGAAATCC	0.199
GGCAATTA	0.103
CATCCGAA	0.168
CCCGCCAC	0.269
GAAGGGTC	0.0665
ATAAGAAC	0.36
ATTGAACG	-0.0983
CATAGTCG	-0.0054

Sequence	PBM E-score
ATCAACCC	0.297
AAGGACCT	0.0061
AGGTTCAG	0.0524
CAAATGCG	0.268
AATTAGTA	0.23
ACCGCAAG	0.00329
CCCTGGAA	0.0405
GACAAAAC	0.274
GCGCGGGA	0.0263
CTGTGCTC	0.0672
CAAACTCC	0.0622
TATCCACA	0.131
GTCGCGAC	0.37
AGTATGAA	0.254
AGTAATAT	0.137
CAGCCTAG	0.0198
AGGTACTA	0.0762
GTTGTTAA	0.241
CCCCTGAG	0.176
TAACGTCA	0.0193
AAACTATT	-0.0651
CTATTCAA	0.0974
AACAATAA	0.26
GATACTGA	0.0997
CTATCCGA	-0.04

Sequence	PBM E-score
ACGAGGAC	-0.0285
GCTCGACC	-0.0125
AGTAAGGA	-0.00565
GACAGACA	0.248
GGAACAAC	0.133
GTATGAGA	0.133
CATTGGTA	0.0651
ATTGGAGG	-0.149
ACTTGTCA	0.0495
GAAAGGCA	-0.0231
AATCGATT	0.247
ATGATGGG	0.0257
GCCTGAGC	-0.213
AATTGAGG	0.0708
ATTATCGG	-0.142
AACGGATT	0.148
GCGGGTCC	-0.0518
AATCGAAG	0.264
ACAGTTTA	-0.0808
ATTTCCCC	0.153
GATAAGAA	0.0876
